Experimental findings from PubChem BioAssay (EPA / NIEHS) are described below.

Molecules are shown by their SMILES. The source made the active and inactive calls. How the source made its calls: active means hit-call score of the fitted dose curve at least 0.9, where 1 is the maximum; inactive means score below 0.9.

The nature of the assay: CCTE_Shafer_MEA_acute_network_burst_percentage: CCTE's Neural Acute Assay for Percentage of Network Bursts, Shafer Lab (AID 2284022).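 Further: curves fitted for loss so actives lower network burst percentage.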 On the procedure: CCTE_Shafer_MEA_acute assay is conducted using Axion Biosystems 48 well microelectrode array (MEA) plates and Maestro recording system. Each well of the MEA plate contains a grid of 16 microelectrodes embedded in the culture surface. Electrically active cells, such as neurons, can be cultured over the electrodes, and electrical activity in these cells can be recorded extracellularly. The spontaneous firing of neurons is captured from each electrode on a microsecond timescale providing both temporally and spatially precise data. […] The CCTE_Shafer_MEA_acute assay uses primary cultures of rat cortical neurons. As these cultures mature over time, neural networks develop functional activity and form cohesive networks in which electrical activity can be highly coordinated. Baseline 40-minute recordings are made on days post-plating 13 or 15, followed by a secondary 40-minute recording after chemical exposure.CCTE_Shafer_MEA_acute_network_burst_percentage is a component of the CCTE_Shafer_MEA_acute assay. It measures the percent of spikes (action potential firings) in network bursts (temporally-clustered groups of spikes across multiple electrodes) as the number of spikes occuring in network bursts divided by the total number of spikes during a recording in a microelectrode array (MEA) using Axion Biosystems Maestro 768 channel amplifier with the AxIS adaptive spike detector. The recordings before and after chemical treatment are used to calculate a percent change in the network burst percentage in each well.Data from the assay component CCTE_Shafer_MEA_acute_network_burst_percentage was analyzed into 1 assay endpoint. This assay endpoint, CCTE_Shafer_MEA_acute_network_burst_percentage, was analyzed in the negative analysis fitting direction relative to DMSO as the negative control and baseline of activity. Using a type of functional reporter, gain or loss-of-signal activity can be used to understand electrical activity.
Spontaneous activity in the cortical cultures was recorded using an Axion Biosystems Maestro 768 channel amplifier and Axion Integrated Studios (AxIS) v1.8 (or later) software. The amplifier recorded from all channels simultaneously (gain = 1200 x; sampling rate = 12.5 kHz/channel): raw signals were filtered with a Butterworth band-pass filter (300-5000 Hz), which filters out slower local field potentials leaving only fast potentials, i.e., "spikes", arising from extracellular currents associated with action potentials (Pine 2006; Wheeler and Nam 2011). On-line spike detection of filtered signals was conducted with the AxIS adaptive spike detector, using a threshold of 8x the root mean squared (rms) noise on each channel. Any electrodes with rms noise levels greater than 5 uV were grounded (e.g., no data were recorded). Once grounded, an electrode was grounded for the duration of the experiment. All recordings were conducted at 37 C. Wells were deemed usable if on the day of the exposure >/= 10 electrodes were active (defined as >/= 5 spikes/min). On DIV 13 or 15, a minimum of three wells from one cortical culture preparation were treated with each compound (0.03-40 uM). Prior to recording baseline activity, each mwMEA plate was placed in the Maestro at 37 C and allowed to sit for 20 min while firing rates stabilized. Baseline activity (40 min) was recorded before the addition of each compound. An additional 40 min of spontaneous activity was recorded in the presence of each compound. Changes in network parameters relative to baseline were assessed following compound treatment.
As for `N#Cc1cccnc1`, the result was inactive.

On to `Cc1cc(C(F)(C(F)(F)F)C(F)(F)F)ccc1NC(=O)c1cccc(I)c1C(=O)NC(C)(C)CS(C)(=O)=O`, for which the compound was classed as inactive.

For `CN(C)C(=S)S`, the compound was called inactive.

Turning to `CCCCOC(=O)COC(=O)c1ccccc1C(=O)OCCCC`, the call was inactive.

Take `Clc1cccc(Cl)c1Cl`: the compound was called inactive.

In the case of `Oc1ccc(Cc2ccc(O)cc2)cc1`, the call was inactive.

`Cc1ccccc1OP(=O)(Oc1ccccc1C)Oc1ccccc1C`: the compound was called inactive.

With `CC(C)(C)c1ccccc1O`, the call was inactive.

As for `Oc1cc(Cl)c(Cl)cc1Cl`, the compound was classed as inactive.

The term AC50 denotes the concentration at which the activity in the assay is half-maximal. Consider `CC(C)[C@@H](Nc1ccc(C(F)(F)F)cc1Cl)C(=O)OC(C#N)c1cccc(Oc2ccccc2)c1` (stereo not given in full), for which the AC50 was 564 nM (active).

Take `OCCCCO`: the compound was classed as inactive.

On to `CS(=O)(=O)c1ccc(C(=O)C2C(=O)CCCC2=O)c(Cl)c1COCC(F)(F)F`, for which the compound was called inactive.

In the case of `O=C(Cc1ccccc1)OCCc1ccccc1`, the result was inactive.

As to `CC1(C)[C@H](C(=O)O[C@H](C#N)c2cccc(Oc3ccccc3)c2)[C@@H]1/C=C(\Cl)C(F)(F)F`, the AC50 was 551 nM (active).

As for `CCCCCCCCCCCCc1cccc(S(=O)(=O)O)c1`, the compound was called inactive.
